Experimental data taken from the supplement of paper PMC6555819.

What was measured:
Assay in all cases: PBM binding z-score (relative to random genomic background probes); higher = stronger binding; sequences stand for … in GC…GCGATTGACAGCGTAGAATGAAGG
[1] = tested on: FXR:RXRa (NR concentration 270 nM, RXRa partner concentration 90 nM)
How it was run: (§1)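 Regression normalization was applied to scanned fluorescence from custom Agilent 4×180K protein-binding microarrays. Before scanning, arrays were incubated 1 h with ligand-free nuclear receptor dimers, and binding was detected with antibodies against each partner (one per run). Binding z-scores use the random background probes as reference.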

[2] = tested on: LXRa:RXRa (NR concentration 270 nM, RXRa partner concentration 90 nM)
How it was run: as §1

[3] = tested on: LXRa homodimer (NR concentration 270 nM)
How it was run: as §1

[4] = tested on: LXRb:RXRa (NR concentration 270 nM, RXRa partner concentration 90 nM)
How it was run: as §1

[5] = tested on: LXRb homodimer (NR concentration 270 nM)
How it was run: as §1

[6] = tested on: PPARa:RXRa (NR concentration 270 nM, RXRa partner concentration 90 nM)
How it was run: as §1

[7] = tested on: PPARg:RXRa (NR concentration 180 nM, RXRa partner concentration 90 nM)
How it was run: as §1

[8] = tested on: PPARg:RXRa 270nM:90nM, anti-RXR (NR concentration 270 nM, RXRa partner concentration 90 nM)
How it was run: as §1

[9] = tested on: PPARg:RXRa 30nM:10nM, anti-RXR (NR concentration 30 nM, RXRa partner concentration 10 nM)
How it was run: as §1

[10] = tested on: PPARg:RXRa 90nM:30nM, anti-RXR (NR concentration 90 nM, RXRa partner concentration 30 nM)
How it was run: as §1

Sequence	PBM binding z-score [1]	PBM binding z-score [2]	PBM binding z-score [3]	PBM binding z-score [4]	PBM binding z-score [5]	PBM binding z-score [6]	PBM binding z-score [7]	PBM binding z-score [8]	PBM binding z-score [9]	PBM binding z-score [10]
ATATGTAGGCTATCGGGTCATTCAGTTTGCGCAT	1.71	1.58	0.22	1.95	0.313	3.69	4.12	3.83	1.92	3.21
CCGATTGGGGCAGAAAGGTTACCATACCATCCGG	0.261	0.61	-0.352	1.09	-0.598	2.22	2.06	3.83	2.17	3.56
TCTGCTAGGTCAACGATGGTCAGCTACTCTGCTA	3.16	2.86	-0.273	1.48	-0.302	3.3	2.4	3.05	1.62	2.47
CGAACTAGGTCATAGACAGGACAGTGAATAGTAA	3.32	2.16	0.422	1.64	-0.534	4.33	7.56	6.26	3.94	5.68
CAAACTAGGGCAAAGGTCAAAGTCGAGCCAACCA	7.07	6.32	4.3	6.01	1.82	7.48	13.2	10.9	12.2	12.5
CCTAGCAGGCCATTCTGGGTCACTCAAGGCTTGA	2.69	4.53	0.0938	2.17	-0.726	2.61	0.687	1.16	-0.704	0.4
CAAACTAGCTCACAGAGGTCAAAGTCCGTGCGTA	4.84	5.04	5.7	4.99	1.59	4.82	2.1	3.38	1.05	2.74
TCATATAGGTAAACAGGTGAAAGGCCGTAAGTTA	1.02	0.944	0.383	0.971	0.244	3.2	5.16	4.67	4.73	5.29
GGAACGAGGGCAAGTTGTTAGCAGAGTTTGATGG	0.972	0.498	-0.221	0.541	-0.646	1.84	0.863	1.04	-0.161	0.479
AGAACGAGGGCAATGAGTTGAGAGCACGGGTGGC	0.342	-0.0458	-0.343	-0.251	-0.332	1.42	1.39	1.17	-0.064	0.763
TCGAGTAGGTTAGTCGGGGCCTTCAGCCAACATA	-0.352	-0.131	-0.672	0.0154	-1.21	0.259	-0.8	0.291	0.448	0.62
GCTAGTTGGTCAGTAAAAGGGCACACACCGGTCG	0.16	0.257	0.266	0.266	-0.104	0.841	0.709	1.04	0.0544	0.502
AGAACGAGGGTAATGAGTTGATAGCACGGGTGGC	-0.398	-0.272	-0.536	-0.672	-0.615	0.387	1.08	0.119	0.202	0.182
GTACCAAGGTGCATAGGTCGTTGATGAGTAGGCG	0.192	0.486	0.209	-0.189	-0.908	1.3	1.21	1.88	0.013	1.15
TCTATTAGTTGATTAGGGCAACCTAAACAGCGGA	0.561	0.704	0.325	0.595	0.8	0.918	0.209	1.95	3.39	2.86
GCTAGTTGGTCAGTAAAAGGTCACACGCCGGTCG	3.48	4.98	4.69	4.1	0.629	4.52	3.32	4.66	2.53	4.53
CTACCAAGGTGAACAAGTTCGTTGATTACTATTC	0.442	0.532	0.164	0.939	-0.333	1.49	0.367	0.665	-0.0232	0.145
CGTCCAAGGTCAAAGTTCAGTGAAGAGATGACGG	7.9	6.35	3.82	5.48	2.19	6.47	9.06	8.05	6.19	8.24
CCTACTGAGCCATTCAGAGGTCATTGATCATATG	2.84	4.67	6.83	3.88	1.24	3.63	0.797	1.84	0.239	1.39
